From PubChem
aDG glyco act = alpha-DG glycosylation activation; activation, % at 10 µM; Pro5-aDG cells, alpha-DG glycosylation AlphaScreen (IIH6); 0% Pro5, 100% B10-LARGE cell signal; 360,000 tested, 0.22% active;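 active = activation of at least 8% versus controls, or a plate z-score of at least 8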;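 also: Pro5 are CHO cells carrying HIG-tagged alpha-DG that lacks glycosylation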
ALR inh = human ALR oxidase inhibition via reduced H2O2 | inhibition, % (test concentration not listed) | AID 485317 | purified ALR, DTT oxidation, H2O2 HRP-luminol luminescence | 290,000 tested, 3.8% active;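 active = mean replicate inhibition above about 79%, with every replicate also reaching it, limit read from the data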
Target sequence (P55789 whole entry, looked up): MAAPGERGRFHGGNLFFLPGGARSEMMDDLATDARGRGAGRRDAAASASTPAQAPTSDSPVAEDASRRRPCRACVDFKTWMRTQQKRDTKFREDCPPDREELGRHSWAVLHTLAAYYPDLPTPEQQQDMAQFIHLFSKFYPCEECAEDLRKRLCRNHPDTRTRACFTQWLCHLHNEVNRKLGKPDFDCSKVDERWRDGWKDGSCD
PHOSPHO1 block = inhibitors of human PHOSPHO1 phosphatase; Q8TCT1; AID 1565; 290,000 tested, 1.1% active; recombinant PHOSPHO1, absorbance phosphatase assay; inhibition, % at 13.3 µM; in the data active = inhibition above about 60%
Target sequence (Q8TCT1 whole entry, looked up): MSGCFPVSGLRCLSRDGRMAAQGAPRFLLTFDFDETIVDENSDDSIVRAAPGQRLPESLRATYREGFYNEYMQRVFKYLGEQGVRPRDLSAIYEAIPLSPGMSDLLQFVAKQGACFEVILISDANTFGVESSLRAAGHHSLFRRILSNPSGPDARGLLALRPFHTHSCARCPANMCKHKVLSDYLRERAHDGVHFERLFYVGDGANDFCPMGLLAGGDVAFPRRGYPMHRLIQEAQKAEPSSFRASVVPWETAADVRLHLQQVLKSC
APOBEC3G inh = APOBEC3G (human) deaminase inhibition; AID 493012; inhibition, % at 20 µM; 330,000 tested, 0.28% active; recombinant A3G, ssDNA deamination FAM/TAMRA fluorescence;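 active = inhibition of at least 40% at 20 µM, with no more than 30% in the related APOBEC3A deaminase screen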
A3A deaminase = inhibitors of human APOBEC3A DNA deaminase | P31941 | recombinant A3A, FAM/TAMRA ssDNA deamination fluorescence | inhibition, % at 20 µM | 330,000 tested, 0.41% active;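 active = at least 40% inhibition at 20 µM here, with at most 30% in a related deaminase screen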
Target sequence (P31941 whole entry, looked up): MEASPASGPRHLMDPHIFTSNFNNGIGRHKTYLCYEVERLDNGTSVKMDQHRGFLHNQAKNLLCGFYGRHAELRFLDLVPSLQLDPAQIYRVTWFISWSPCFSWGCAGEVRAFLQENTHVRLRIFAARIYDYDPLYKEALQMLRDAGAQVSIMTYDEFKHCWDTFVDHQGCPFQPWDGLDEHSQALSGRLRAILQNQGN
rCAG binder = binds r(CAG) RNA repeats; r(CAG) RNA repeat, TO-PRO-1 dye displacement fluorescence; inhibition, % at 3 µM; 370,000 tested, 1.3% active; AID 651821;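 active = inhibition above the plate cutoff, the mean of all test compounds on that plate plus 3 SD, cut at about 35% in these data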;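 also: higher means more dye released from RNA so lower well fluorescence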
Large screens that a line does not name were inactive. Rows were chosen to be rich in hits. Some 5.4% of all compounds tested hit in one or more screens of this group.

COc1cccc(-c2noc(CCCC(=O)NC3CCCC3)n2)c1	none
COc1ccc(Nc2nc(Nc3ccc(OC)cc3)nc(-n3[nH]c(=O)c(C)c3C)n2)cc1	ALR inh 84
Cc1nc(C)c(C(=O)NNS(=O)(=O)c2ccccc2)s1	none
CC1(c2ccc(F)cc2)OC(=O)c2c1ccc1ccccc21 (configuration not stated)	none (no result: ALR inh, PHOSPHO1 block, APOBEC3G inh, A3A deaminase)
CC(=O)N1c2ccccc2C2(O)N=C(C)SC12 (configuration not stated)	PHOSPHO1 block 72, APOBEC3G inh 46 (no result: rCAG binder)
Cc1ccc(C2NC(=O)c3n[nH]c(C(C)C)c32)cc1 (configuration not stated)	none (no result: aDG glyco act, ALR inh, PHOSPHO1 block, APOBEC3G inh, A3A deaminase)
C=CCNc1nc(-c2c(C)nc3sccn23)cs1	none
Cn1nnnc1SCC(=O)Nc1ccc(N2CCOCC2)cc1	none
COC1(OC)N=C(NC(=O)Nc2ccccc2)C2(C#N)C(c3ccccc3)C12C#N (configuration not stated)	ALR inh 98.8 (no result: rCAG binder)
Cc1nc(N)sc1C(=O)N/N=C/c1c[nH]c2ccccc12	ALR inh 91
CCOC(=O)[C@@]12CCC3=C1N(CCC3)C(=O)[C@H](CC(=O)NCCC(C)C)C2	none (no result: aDG glyco act, ALR inh, PHOSPHO1 block, APOBEC3G inh, A3A deaminase)
CCCc1c(C)nc2ccc(OC)cc2c1SCCC(=O)O	none
COCc1ccc(C(=O)N2CCCC(Nc3ccc4c(c3)OCCO4)C2)o1 (configuration not stated)	ALR inh 99
CNc1sc(C(=O)c2ccccc2F)c(N)c1-c1nc2ccccc2s1	ALR inh 91
CCN1CCN(C2=C(NS(=O)(=O)c3ccccc3)C(=O)c3ccccc3C2=O)CC1	none
Cn1c(SCC(=O)NC(=O)NCc2ccco2)nnc1-c1ccccc1	PHOSPHO1 block 64
Cc1cccc(NC(=O)/C(C#N)=C\c2cccnc2)c1	none
Cc1cc(C)n2c(NC3CCCC3)c(-c3ccc(F)cc3)nc2n1	none (no result: ALR inh, PHOSPHO1 block, APOBEC3G inh, A3A deaminase)
O=C(Cc1ccccc1)N[C@@H](Cc1ccccc1)C(=O)O	none (no result: ALR inh)
O=C(Nc1cccc2ncccc12)c1ccc(F)cc1	none
O=c1cnnc(Nc2ccc(Nc3ccccc3)cc2)[nH]1	ALR inh 100.1
C#CCN(CC=C)Cc1ccc(OC)cc1OC	none (no result: aDG glyco act, ALR inh, PHOSPHO1 block, APOBEC3G inh, A3A deaminase)
COC(=O)c1ccc(NC(=O)CN2CCN(c3ccccc3)CC2)cc1	ALR inh 91.8
COc1cc(CN2C[C@@H](CO)O[C@@H](n3cnc4c(N(C)C(C)C)ncnc43)C2)cc(OC)c1OC	none (no result: ALR inh, PHOSPHO1 block, APOBEC3G inh, A3A deaminase)
COc1ccc(C(=O)N2CCC[C@H]2C(=O)N2CCC[C@@H]2C(=O)NCc2ccccc2)cc1F	none (no result: aDG glyco act, ALR inh, PHOSPHO1 block, APOBEC3G inh, A3A deaminase)
Cc1[nH]n(C(N)=S)c(=O)c1N=Nc1cc(-c2ccc(Br)cc2)[nH]n1	ALR inh 99
Cn1c(CNc2ccc(F)cc2)nc2ccccc21	ALR inh 85
Cc1cc(SCC(=O)NC(=O)NCc2ccco2)nc2ccccc12	ALR inh 98
CCn1ccc(=N)cc1	none
NC(=O)c1c(N)[nH]c(C(=O)c2ccccc2)c1-c1ccc(Cl)cc1Cl	none (no result: aDG glyco act, ALR inh, PHOSPHO1 block, APOBEC3G inh, A3A deaminase)
COC(=O)c1c(C(=O)OC)c(-c2ccccc2)n2c1CCC2	none (no result: rCAG binder)
Nn1c(SCC(=O)Nc2cccc3ccccc23)nnc1-c1cc(-c2ccc(Cl)cc2)n[nH]1	none (no result: aDG glyco act, ALR inh, PHOSPHO1 block, APOBEC3G inh, A3A deaminase)
CC(C)OCCCNS(=O)(=O)c1ccc2c(c1)oc(=O)n2C	ALR inh 99
Cc1ccc(C(=O)CSC2=NC(N)=C(C#N)C3(CCCCC3)C2C(N)=O)cc1 (configuration not stated)	ALR inh 97.1
COc1ccc(C(C)(O)c2nc(-c3ccoc3)cs2)cc1 (configuration not stated)	none (no result: ALR inh, PHOSPHO1 block, APOBEC3G inh, A3A deaminase)
S=c1[nH]nc(-c2n[nH]c3c2CCC3)n1N=Cc1ccco1	none (no result: aDG glyco act, ALR inh, PHOSPHO1 block, APOBEC3G inh, A3A deaminase)
COc1cccc(-c2nc(CS(=O)CC(=O)NC3CCCC3)c(C)o2)c1 (configuration not stated)	ALR inh 98.6
C#CCSc1nccc(-c2nn(-c3ccc(C)cc3)ccc2=O)n1	PHOSPHO1 block 81
Cc1ccc(-c2nc(NC(=O)CSc3cc(C)c4ccccc4n3)ns2)cc1	PHOSPHO1 block 60
CCOC(=O)[C@]12CCCCC/C=C\1N(CCc1ccc(Cl)cc1)C(=O)[C@H]2CC(=O)NCCCCc1ccccc1	none (no result: aDG glyco act, ALR inh, PHOSPHO1 block, APOBEC3G inh, A3A deaminase)
COc1ccc(N2CCC(CNC(=O)Nc3cccc(OC)c3)C2)cc1 (configuration not stated)	ALR inh 82.0
COc1cc([C@H]2OC[C@H]3[C@@H]2CO[C@H]3c2ccc(O)c(OC)c2)ccc1O	ALR inh 98 (no result: PHOSPHO1 block)
CN(C)C(CNC(=O)C1CCN(S(=O)(=O)c2cc(Cl)ccc2Cl)CC1)Cc1ccccc1 (configuration not stated)	none (no result: ALR inh, PHOSPHO1 block, APOBEC3G inh, A3A deaminase)
O=c1c(Cl)c2oc3ccccc3nc-2c2ccccc12	aDG glyco act 6.1 (no result: rCAG binder)
CCCCCCCCN1C(=O)[C@@H](CC(=O)NCc2cccc3ccccc23)C[C@@]2(C(=O)OC)C1=C[C@H](C(C)C)O[C@@H]2C1CC1	none (no result: aDG glyco act, ALR inh, PHOSPHO1 block, APOBEC3G inh, A3A deaminase)
CCCNC(=S)NNC(=O)c1cc(-c2cccnc2)nc2ccccc12	none
C#CCNC(=O)C[C@H]1C[C@@]2(C(=O)OC)C(=C[C@H](C(C)C)O[C@@H]2C2CC2)N(CCc2ccc(OC)c(OC)c2)C1=O	none (no result: aDG glyco act, ALR inh, PHOSPHO1 block, APOBEC3G inh, A3A deaminase)
O=C(Nc1ccc(O)cc1)C1CCCO1 (configuration not stated)	ALR inh 99
O=C(NC(=S)Nc1ccccc1N1CCCC1)c1ccco1	ALR inh inconclusive
COc1ccc(-c2cn[nH]c2-c2ccc(OC)cc2O)cc1	ALR inh 96.9
CN1CCN(c2ccc(NC(=O)c3ccc(Cl)cc3)cn2)CC1	ALR inh 94.0
COc1ccc(NC(=O)CSc2ncnc3scc(-c4ccc(C)cc4)c23)cc1OC	none (no result: aDG glyco act, ALR inh, PHOSPHO1 block, APOBEC3G inh, A3A deaminase)
CCOC(=O)N1CCN(C(=O)c2ccc3c(SCC(=O)O)c4c(nc3c2)CCC4)CC1	ALR inh 79.8
CCOC(=O)CC[C@H]1CC[C@]2(CCCN(S(=O)(=O)c3ccccc3)C2)O1	none (no result: aDG glyco act, ALR inh, PHOSPHO1 block, APOBEC3G inh, A3A deaminase)
Cc1sc2nc(CSCC(=O)Nc3ccccc3C#N)[nH]c(=O)c2c1C	ALR inh 98.2
Cc1ccc(-c2cc(C(=O)NN=Cc3ccc(F)cc3)[nH]n2)cc1C	none (no result: aDG glyco act, ALR inh, PHOSPHO1 block, APOBEC3G inh, A3A deaminase)
COc1ccc(N2CCN(CC(O)COc3ccc(C)cc3C)CC2)cc1 (configuration not stated)	ALR inh 79
O=C(Nc1ccc(-c2nc3ccccc3o2)c(O)c1)c1cc(-n2cnnc2)ccc1Cl	none
Cc1oc(-c2ccc(Cl)cc2)nc1CS(=O)CC(=O)NC1CC1 (configuration not stated)	ALR inh 98.7
COC(=O)c1cc(-c2cccc(C(C)C)c2)c(=O)n2c1CCC2	none (no result: aDG glyco act, ALR inh, PHOSPHO1 block, APOBEC3G inh, A3A deaminase)
CCN1CCCc2cc(CN(CCN3CCOCC3)C(=S)Nc3ccc(OC)c(OC)c3)ccc21	ALR inh 92
CCc1c(C)nc(SCC(=O)Nc2nc(-c3ccc(OC)cc3)cs2)[nH]c1=O	ALR inh 98.9
